Assay [1] is described as follows: growth inhibition of DIPG glioma cells, dose response, cell-based, JHH-DIPG-1, MIPE4.0, CellTiter-Glo, qHTS (AID 1347062; cut-off not given, nearly all actives have AC50 up to about 27 µM;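 on AC50: cells exposed to compound for two days before readout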). To be noted: JHH-DIPG-1 viability, CellTiter-Glo ATP luminescence. A general note: Cellular ATP, detected with luciferase, serves as a proxy for viable cell number.
Assay [2] is described as follows: growth inhibition of DIPG glioma cells, dose response, cell-based, SU-DIPG-XIII, MIPE5.0, CellTiter-Glo, qHTS (AID 1347064; cut-off not given, nearly all actives have AC50 up to about 23 µM;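 further: cells exposed to compound for 48 hours before the viability read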). To be noted: SU-DIPG-XIII viability, CellTiter-Glo ATP luminescence.
Assay [3] is described as follows: viability loss in pontine glioma line – cell-based, SU-DIPG-XXV, MIPE5.0, CellTiter-Glo, qHTS, dose response (AID 1347065; cut-off not given, nearly all actives have AC50 up to about 26 µM;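 further: cells exposed to compound for 48 hours before ATP readout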). As to conditions: CellTiter-Glo ATP luminescence.
The nature of assay [4]: SU-DIPG-VI glioma cell viability, MIPE4.0 library, CellTiter-Glo luminescence, qHTS (AID 1347066; cut-off not given, nearly all actives have AC50 up to about 30 µM;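 further: cells exposed to compound for 48 hours before readout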). To be noted: CellTiter-Glo ATP luminescence.
The nature of assay [5]: JHH-DIPG-1 glioma cell viability, MIPE5.0 library, CellTiter-Glo luminescence, qHTS (AID 1347067; cut-off not given, nearly all actives have AC50 up to about 26 µM;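 further: cells exposed to compound for 48 hours before readout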). To be noted: JHH-DIPG-1 glioma viability, CellTiter-Glo ATP luminescence.
A short description of assay [6]: LFS_MB_P medulloblastoma growth inhibition, cell-based, chromothripsis tumors, cisplatin or BGB combos (AID 1671449).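 Further: cells exposed for 96 hours; 0% = vehicle DMSO and 100% = killing by high DMSO.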 To be noted: LFS_MB_P medulloblastoma cells.
The nature of assay [7]: HDN33 neuroblastoma growth inhibition, cell-based, chromothripsis tumors, cisplatin or BGB combos (AID 1671450).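 Further: cells exposed to compound for four days; 0% = vehicle DMSO and 100% = cell killing by high DMSO.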 As to conditions: HDN33 neuroblastoma cells, stronger effect = higher value.
A short description of assay [8]: ICB984 medulloblastoma cell growth inhibition, synergistic combos for chromothripsis tumors, cisplatin or BGB combos (AID 1671451; call rule not given here;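 further: cells exposed for 96 hours before readout; 0% = vehicle DMSO and 100% = killing by high DMSO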). To be noted: ICB984 medulloblastoma cells, drug combinations, stronger effect = higher value.
A short description of assay [9]: LFS_MB_1R medulloblastoma cell growth inhibition, synergistic combos for chromothripsis tumors, cisplatin or BGB combos (AID 1671452).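 Further: cells exposed for 96 hours before readout.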 As to conditions: LFS_MB_1R medulloblastoma cells, stronger effect = higher value.
Assay [10] in a line: HTB85 osteosarcoma cell growth inhibition, synergistic combos for chromothripsis tumors, BGB or cisplatin IC20 combos (AID 1671453).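 Further: cells exposed for 96 hours before readout; 0% = vehicle DMSO and 100% = high DMSO killing control.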 To be noted: HTB85 osteosarcoma cells, drug combinations, stronger effect = higher value.
The nature of assay [11]: CRL2098 osteosarcoma cell growth inhibition, synergistic combos for chromothripsis tumors, BGB or cisplatin IC20 combos (AID 1671454).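 Further: cells exposed for 96 h before readout; 0% = vehicle DMSO and 100% = killing by high DMSO.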 As to conditions: CRL2098 osteosarcoma cells, drug combinations, stronger effect = higher value.
Assay [12] in a line: HD-MB03 medulloblastoma cell growth inhibition, synergistic combos for chromothripsis tumors, BGB or cisplatin IC20 combos (AID 1671455; in the data active means inhibition above about 83%;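 further: 0% = vehicle DMSO and 100% = high DMSO as cytotoxic control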). As to conditions: HD-MB03 medulloblastoma cells, stronger effect = higher value.
Assay [13] can be described thus: UWB1.289 ovarian carcinoma cell growth inhibition, synergistic combos for chromothripsis tumors, BGB or cisplatin combos (AID 1671456).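 Further: cells exposed to compound for four days; 0% = vehicle DMSO and 100% = killing by high DMSO.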 To be noted: UWB1.289 ovarian carcinoma cells, stronger effect = higher value.
The nature of assay [14]: LFS_MB_2R medulloblastoma cell growth inhibition, synergistic combos for chromothripsis tumors, cisplatin combos (AID 1671457).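 Further: cells exposed to compound for four days before readout.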 As to conditions: LFS_MB_2R medulloblastoma cells, stronger effect = higher value.
Assay [15] is described as follows: MDA-MB-436 breast carcinoma cell growth inhibition, synergistic combos for chromothripsis tumors, BGB or cisplatin combos (AID 1671458; call rule not given here;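 further: cells exposed for 96 hours; 0% = vehicle DMSO and 100% = killing by high DMSO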). As to conditions: MDA-MB-436 breast carcinoma growth inhibition, drug combinations, stronger effect = higher value.
Assay [16] can be described thus: UWB1.289_BRCA1 ovarian cancer growth, cell-based, BGB or cisplatin combinations (AID 1671459). To be noted: UWB1.289 BRCA1 ovarian carcinoma, drug combinations, stronger effect = higher value.
A short description of assay [17]: human astrocyte viability loss, single and combined drugs, cytotoxicity control for chromothriptic childhood tumor combination screen, cell-based, BGB or cisplatin IC20 combos (AID 1671460).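 Further: cells exposed to compounds for 96 hours before viability readout; 0% = vehicle and 100% = killing control.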 As to conditions: Human astrocytes, drug combinations, stronger effect = higher value.
Assay [18] can be described thus: growth inhibition of BT084 medulloblastoma cells, cell-based, ICGC_MB145, cisplatin and BGB IC40 combos (AID 1671461).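 Further: cells exposed to drugs for 96 hours; 0% = vehicle DMSO and 100% = high DMSO full killing control.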 To be noted: drug combinations, stronger effect = higher value.
The nature of assay [19]: growth inhibition of RCMB18 medulloblastoma cells, cell-based, cisplatin and BGB IC40 combos (AID 1671462).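 Further: cells exposed to compound for four days.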 To be noted: stronger effect = higher value.
A short description of assay [20]: growth inhibition of CRL1545 osteosarcoma cells, cell-based, cisplatin and BGB IC20 combos (AID 1671464).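 Further: cells exposed to compound for 96 hours before readout; 0% = vehicle DMSO and 100% = high DMSO killing control.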 As to conditions: stronger effect = higher value.
A short description of assay [21]: SU-DIPG-XXV glioma cell viability, MIPE5.0 library, qHTS (AID 1347068; cut-off not given, nearly all actives have IC50 up to about 30 µM;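 on IC50: cells exposed to compound for 48 hours before viability readout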).
A short description of assay [22]: growth inhibition of DIPG glioma cells, dose response, cell-based, SU-DIPG-IV, MIPE4.0, CellTiter-Glo, qHTS (AID 1347063; cut-off not given, nearly all actives have AC50 up to about 30 µM;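 further: compound exposure lasted 48 hours before the viability readout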). To be noted: SU-DIPG-IV viability, CellTiter-Glo ATP luminescence.
Setting [23] is: measured here: combination with BGB IC40, at 0.05 µM.
Where [24] appears, read: measured here: with BGB IC20 combination, at 0.5 µM.
The mark [25] stands for this setting: measured here: with cisplatin IC20 combination, at 0.5 µM.
The mark [26] stands for this setting: measured here: combination with cisplatin, at 0.5 µM.
The mark [27] stands for this setting: measured here: combination with cisplatin, at 5 µM.

Data on four compounds can be found in PubChem BioAssay.

Results filed as inconclusive are left out. The source made the active and inactive calls. Unless noted, no stated cut-off is given here; in the data, active means inhibition above about 80%; inactive means the rest.

In general, AC50 refers to the concentration at which the activity in the assay is half-maximal. A word on the inhibition: it is the drop in the measured response relative to a control, in per cent. Consider `COc1ccc(C(=O)CC2(O)C(=O)Nc3c(Cl)ccc(Cl)c32)cc1` (centres undefined), for which the AC50 was 6.62 µM (active) in [1], 11.8 µM (active) in [2], 4.17 µM (active) in assay [3] and 2.63 µM (active) in assay [5]. Also, in assay [4], the compound was called inactive. The inhibition in assay [6] (at 0.5 µM, stronger effect = higher value) was -20.8% (inactive); in [6] (measured here: combination with BGB IC20, at 0.005 µM), -14.2%; in assay [6] (measured here: combination with BGB IC40, at 0.005 µM) it was -20.5%; in assay [6] (setting [23]), -14.8%; in assay [6] (measured here: combination with cisplatin, at 0.5 µM, stronger effect = higher value), -51.4%; in assay [6] (measured here: combination with cisplatin, at 5 µM, stronger effect = higher value), 10.7%. Besides, the inhibition was 63.6% in [7] (BGB combo, at 5 µM); 28.4% (inactive) in assay [7] (at 0.5 µM); 59.7% in [7] (cisplatin combo, at 5 µM); 21.3% in [7] (setting [24]); 16% in assay [7] (setting [25]); 93.1% in assay [7] (single agent, at 5 µM). Also, the inhibition in [8] (BGB IC20 combo, at 0.005 µM) was -4.85%; in assay [8] (BGB IC40 combo, at 0.005 µM) it was -25.9%; in [8] (BGB IC40 combo, at 0.05 µM) it was 11.3%; in assay [8] (at 0.5 µM), -24.6% (inactive); in [8] (cisplatin combo, at 0.05 µM) it was 8.85%; in [8] (cisplatin combo, at 0.5 µM) it was -32.2%. The inhibition in assay [8] (cisplatin combo, at 5 µM) was -25.3%; in [8] (measured here: 5 uM single agent, at 5 µM), -28.8%; in [9] (at 0.5 µM) it was 2.98% (inactive); in assay [9] (setting [23]), -32.3%; in [9] (setting [26]) it was 23.2%; in [9] (setting [27]) it was 27.4%. Also, the inhibition is 33.2% (inactive) in assay [10] (at 0.5 µM); 33.1% in assay [10] (measured here: with BGB IC20, at 0.5 µM); 64.4% in assay [10] (measured here: with BGB IC20, at 5 µM); 11.7% in [10] (measured here: with cisplatin IC20, at 0.5 µM); 63.8% in assay [10] (measured here: with cisplatin IC20, at 5 µM); 88.4% in assay [10] (single agent, at 5 µM). Besides, the inhibition was -4.98% (inactive) in [11] (at 0.5 µM); 4.02% in [11] (measured here: combination with BGB at IC20, at 0.5 µM); -4.5% in assay [11] (measured here: combination with cisplatin at IC20, at 0.5 µM); 57.3% (inactive) in assay [12] (at 0.5 µM); 58.6% in [12] (measured here: combo with BGB at IC20, at 0.5 µM); 55.7% in [12] (measured here: combo with cisplatin at IC20, at 0.5 µM). Also, the inhibition is 11.3% (inactive) in assay [13] (at 0.5 µM); -8.43% in [13] (measured here: inhibition with BGB combination, at 0.05 µM); -6.45% in assay [13] (measured here: inhibition with cisplatin combination, at 0.05 µM); -4.47% (inactive) in [14] (at 0.5 µM); -11.7% in assay [14] (setting [26]); -26.3% in [14] (setting [27]). Moreover, the inhibition was 2.68% (inactive) in assay [15] (at 0.5 µM); -5.4% in assay [15] (measured here: BGB combination, at 0.5 µM); 40.2% in [15] (measured here: BGB combination, at 5 µM); -2.19% in [15] (measured here: cisplatin combination, at 0.5 µM); 64.3% in assay [15] (measured here: cisplatin combination, at 5 µM); 47.8% in assay [16] (BGB combination, concentration series, at 5 µM). Also, the inhibition in [16] (at 0.5 µM) is 14.6% (inactive); in [16] (cisplatin combination, concentration series, at 5 µM), 51.1%; in [17] (at 0.5 µM), 9.33% (inactive); in assay [17] (measured here: combo with BGB IC20, at 0.5 µM), 10.9%; in assay [17] (measured here: combo with cisplatin IC20, at 0.5 µM), 2.7%; in [18] (at 0.5 µM) it was -18.2% (inactive). Besides, the inhibition in assay [18] (cisplatin combination, at 0.5 µM) is 1.77%; in assay [18] (cisplatin combination, at 5 µM), 10.6%; in assay [18] (measured here: BGB IC40 combination 0.05 uM, at 0.05 µM) it was 2.03%; in assay [18] (single agent, at 5 µM), 40.8%; in assay [19] (at 0.5 µM), -4.73% (inactive); in assay [19] (cisplatin combo, at 5 µM) it was 26.4%. Besides, the inhibition in [19] (measured here: BGB IC40 combination, at 0.05 µM) is -41.1%; in [19] (setting [26]), 6.7%; in assay [19] (single agent, at 5 µM), 24.9%; in [20] (at 0.5 µM) it was 0.14% (inactive); in [20] (setting [24]), 16.2%; in assay [20] (setting [25]) it was -10.3%. Further, the inhibition is -6.9% in assay [20] (single agent, at 0.05 µM) and 77.7% in [20] (single agent, at 5 µM).

Consider `CCCn1c(=O)c2[nH]c(-c3cnn(Cc4cccc(C(F)(F)F)c4)c3)nc2n(CC)c1=O`, for which the compound was called inactive in assay [1], in [4] and in [21]. Moreover, in [3], the AC50 was 13.2 µM (active).

For `CC(C)N(CC[C@H](c1ccccc1)c1cc(CO)ccc1O)C(C)C`, the compound was called inactive in assay [1], in assay [22] and in assay [4].

In general, IC50 refers to the concentration that gives 50% inhibition. As for `COc1cc(C(=O)N2CCC(N3CCN(C)CC3)CC2)ccc1Nc1ncc2c(n1)N(C)c1ccccc1C(=O)N2C`, the AC50 in assay [1] is 16.6 µM (active); in [22], 16.6 µM (active); in assay [5], 18.6 µM (active). The half-inhibitory concentration (IC50) in assay [21] is 20.9 µM (active).
